Assay results published in PMC5540273 (PLoS ONE, 2017).

tested on: ABL2; conditions: concentration: 1 μM, replicates: in singlicate; n = 1
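Further: KINOMEscan kinase panel screen.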

SMILES | %Inh
Cl.Cl.NCC(NCc1ccc(-c2ccnc3[nH]ccc23)s1)c1ccccc1 (centres unmarked) [GSK1321565] | 1%
Cl.NC(=O)c1cccc(Nc2nccc(Nc3ccc(Oc4c(Cl)cccc4Cl)c(Cl)c3)n2)c1 [GW659009] | 85%
Cc1ccc(C)c(NC(=O)NC2CCN(c3ccnc(Nc4ccc(F)cc4)n3)C2)c1 (centres unmarked) [GSK1379720] | 7%
COC(=O)Nc1nc2cc(Oc3ccc(NC(=O)Nc4cc(C(F)(F)F)ccc4F)cn3)ccc2[nH]1.Cl.Cl [GW681170] | 82%
Cn1cc(-c2[nH]c3cc(NC(=O)[C@H](N)C4CCCCC4)cc4c3c2C=NNC4=O)cn1 | 30%
CCn1c(-c2nonc2N)nc2c(C#CC(C)(C)O)ncc(OCCCCN)c21.O=C(O)C(F)(F)F.O=C(O)C(F)(F)F [GSK507274] | 11%
NCCCC(NC(=O)c1cc(Br)c(-c2ccnc3[nH]ccc23)s1)c1ccccc1.O=C(O)C(F)(F)F.O=C(O)C(F)(F)F (centres unmarked) [GSK1287544] | 23%
Cc1ccc(C(=O)Nc2ccc(Nc3ccnc4cc(-c5nccs5)ccc34)cc2O)cc1.Cl [GW494702] | 12%
CN(C)S(=O)(=O)c1cc(-c2ccc3nccc(-c4cccc(S(N)(=O)=O)c4)c3c2)cnc1N [GSK1669921] | 17%
COc1ccc(Nc2nccc(NCCNC(=O)c3cc4ccccc4s3)n2)cc1 [GSK1379896] | 9%
Cc1ccc(F)c(C(=O)Nc2cccc(-c3nn4ccccc4c3-c3ccnc(Nc4cccc(F)c4)n3)c2)c1F [GSK361061] | 62%
Nc1n[nH]c2cnc(-c3ccccc3)cc12 [SB-642124] | 16%
Cc1cccc(NC(=O)Nc2ccc(Oc3ncnc4ccn(C)c34)cc2)c1 | 0%
COc1cc2c(cc1OCCN1CCNCC1)ncc1c3ccc(C#N)cc3[nH]c21 | 8%
Fc1ccc(-c2ncn(C3CCNCC3)c2-c2ccnc(Oc3ccc(-c4ccccc4)cc3)n2)cc1 [SB-245391] | 1%
CC(=O)Nc1nc2cnc(Nc3cc(NC(=O)c4cccc(C5(C#N)CC5)c4Cl)ccc3C)nc2s1 | 70%
O=C(O)C(F)(F)F.O=C(O)C(F)(F)F.O=c1[nH]ccc2nc(N[C@@H]3CCCNC3)nc(Nc3ccc(S(=O)(=O)N4CCOCC4)cc3)c12 [GSK2177277] | 46%
Oc1cc(Nc2ccnc3cc(I)ccc23)ccc1F [GW552771] | 91.7%
COc1cccc(C(=O)Nc2cccc(Oc3ccc4nc(NC(=O)C5CC5)cn4n3)c2)c1 | 96.3%
O=C(Nc1cccc(Oc2ccc3nc(NC(=O)C4CC4)cn3n2)c1)c1ccccc1C(F)(F)F | 79%
Clc1ccc(-c2nn3ncccc3c2-c2ccnc(Nc3ccc4c(c3)OCCO4)n2)cc1 [GW829116] | 0%
O=C(Nc1cccc(-c2nn3ccccc3c2-c2ccnc(Nc3cccc(F)c3)n2)c1)c1c(F)ccc(F)c1Cl [GSK357952] | 25%
COC(=O)Nc1nc2ccc(Oc3ccc(NC(=O)Nc4cc(C(F)(F)F)ccc4F)cc3)cc2n1C.Cl [GW692089] | 84%
O=C(Nc1cccc(-c2nn3ncccc3c2-c2ccnc(Nc3ccccc3)n2)c1)c1c(F)cccc1F [GSK198271] | 42%
CN1CCN(CCCNc2nccc(-c3c(-c4ccc(F)cc4)nn4cc(C(F)(F)F)ccc34)n2)CC1 [GW621581] | 9%

tested on: ACVR1B; conditions: concentration: 1 μM, replicates: in singlicate; n = 1

SMILES | %Inh
Cc1ccc(C(=O)N2CC[C@@H](O)C2)cc1-n1c(C)cc(OCc2ccc(F)cc2F)c(Br)c1=O | 12%
c1ccc(Oc2ccc(Nc3ccnc4cc(-c5ccc(CNCCN6CCOCC6)o5)ccc34)cc2)nc1 [GW567145] | 0%
CC(C)c1nc(-c2cccc(NS(=O)(=O)c3c(F)cccc3F)c2F)c(-c2ccnc(Nc3ccc(N4CCOCC4)nc3)n2)s1 [GSK2008607] | 90.5%
c1ccc(-c2cnc3nccnn23)cc1 [AH20685] | 0%
CCn1c(-c2nonc2N)nc2c(C#CC(C)(C)O)nc(OC[C@H](N)c3ccccc3)cc21 [GSK943949] | 0%
CSc1cccc2c(-c3ccncn3)c(-c3ccc(F)cc3)nn12 [GW514786] | 43%
FC(F)(F)c1ccc(/C=C/c2cncnc2Nc2ccc3[nH]c(Cc4ccccc4)nc3c2)cc1 [GW709199] | 0%
C[C@@H](Oc1cc(-n2cnc3cc(-c4ccnc(NCCS(C)(=O)=O)c4)ccc32)sc1C(N)=O)c1ccccc1Cl [GSK907232] | 0%
O=C(Nc1n[nH]c2cc(-c3ccoc3)ccc12)C1CC1 [SB-738481] | 0%
CC(C)(C)c1ccc2nccc(Nc3cccc(O)c3)c2c1 [GW856795] | 0%
Cl.Cl.NCC(NC(=O)c1cc(-c2ccccc2)c(-c2ccnc3[nH]ccc23)s1)c1ccccc1 (centres unmarked) [GSK1321561] | 0%
CCc1ccc(-c2ccc3c(c2)-c2c(cnn2C)S(=O)(=O)N3C)cc1 | 14%
Cl.Cl.NCC(NCc1ccc(-c2ccnc3[nH]ccc23)s1)c1ccccc1 (centres unmarked) [GSK1321565] | 0%
Cl.NC(=O)c1cccc(Nc2nccc(Nc3ccc(Oc4c(Cl)cccc4Cl)c(Cl)c3)n2)c1 [GW659009] | 100%
Cc1ccc(C)c(NC(=O)NC2CCN(c3ccnc(Nc4ccc(F)cc4)n3)C2)c1 (centres unmarked) [GSK1379720] | 0%
COC(=O)Nc1nc2cc(Oc3ccc(NC(=O)Nc4cc(C(F)(F)F)ccc4F)cn3)ccc2[nH]1.Cl.Cl [GW681170] | 0%
Cn1cc(-c2[nH]c3cc(NC(=O)[C@H](N)C4CCCCC4)cc4c3c2C=NNC4=O)cn1 | 3%
CCn1c(-c2nonc2N)nc2c(C#CC(C)(C)O)ncc(OCCCCN)c21.O=C(O)C(F)(F)F.O=C(O)C(F)(F)F [GSK507274] | 0%
NCCCC(NC(=O)c1cc(Br)c(-c2ccnc3[nH]ccc23)s1)c1ccccc1.O=C(O)C(F)(F)F.O=C(O)C(F)(F)F (centres unmarked) [GSK1287544] | 0%

SMILES | %Inh
Cc1ccc(C(=O)Nc2ccc(Nc3ccnc4cc(-c5nccs5)ccc34)cc2O)cc1.Cl [GW494702] | 0%
CN(C)S(=O)(=O)c1cc(-c2ccc3nccc(-c4cccc(S(N)(=O)=O)c4)c3c2)cnc1N [GSK1669921] | 0%
COc1ccc(Nc2nccc(NCCNC(=O)c3cc4ccccc4s3)n2)cc1 [GSK1379896] | 0%
Cc1ccc(F)c(C(=O)Nc2cccc(-c3nn4ccccc4c3-c3ccnc(Nc4cccc(F)c4)n3)c2)c1F [GSK361061] | 60%
Nc1n[nH]c2cnc(-c3ccccc3)cc12 [SB-642124] | 0%
Cc1cccc(NC(=O)Nc2ccc(Oc3ncnc4ccn(C)c34)cc2)c1 | 0%
COc1cc2c(cc1OCCN1CCNCC1)ncc1c3ccc(C#N)cc3[nH]c21 | 0%
Fc1ccc(-c2ncn(C3CCNCC3)c2-c2ccnc(Oc3ccc(-c4ccccc4)cc3)n2)cc1 [SB-245391] | 72%
CC(=O)Nc1nc2cnc(Nc3cc(NC(=O)c4cccc(C5(C#N)CC5)c4Cl)ccc3C)nc2s1 | 0%
O=C(O)C(F)(F)F.O=C(O)C(F)(F)F.O=c1[nH]ccc2nc(N[C@@H]3CCCNC3)nc(Nc3ccc(S(=O)(=O)N4CCOCC4)cc3)c12 [GSK2177277] | 2%
Oc1cc(Nc2ccnc3cc(I)ccc23)ccc1F [GW552771] | 54%
COc1cccc(C(=O)Nc2cccc(Oc3ccc4nc(NC(=O)C5CC5)cn4n3)c2)c1 | 0%
O=C(Nc1cccc(Oc2ccc3nc(NC(=O)C4CC4)cn3n2)c1)c1ccccc1C(F)(F)F | 0%
Clc1ccc(-c2nn3ncccc3c2-c2ccnc(Nc3ccc4c(c3)OCCO4)n2)cc1 [GW829116] | 28%
O=C(Nc1cccc(-c2nn3ccccc3c2-c2ccnc(Nc3cccc(F)c3)n2)c1)c1c(F)ccc(F)c1Cl [GSK357952] | 0%
COC(=O)Nc1nc2ccc(Oc3ccc(NC(=O)Nc4cc(C(F)(F)F)ccc4F)cc3)cc2n1C.Cl [GW692089] | 0%
O=C(Nc1cccc(-c2nn3ncccc3c2-c2ccnc(Nc3ccccc3)n2)c1)c1c(F)cccc1F [GSK198271] | 0%
CN1CCN(CCCNc2nccc(-c3c(-c4ccc(F)cc4)nn4cc(C(F)(F)F)ccc34)n2)CC1 [GW621581] | 83%
